Assay results from PubChem BioAssay (NCI).
About 79,000 compounds went through this panel and 15% of them were active in at least one assay; those are over-represented in the sample as a whole. Rule as the data show it: active = growth inhibition above about 70%; inactive = the rest.

Experiments:
[1] = NCI Yeast Anticancer Drug Screen. Data for the rad50 strain (AID 155);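 also: 0% = growth of vehicle-only cultures of the same strain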; conditions: S. cerevisiae rad50 strain growth inhibition; at 50.0 µM; active compounds read high
Procedure, shortened: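 A DNA repair-deficient yeast mutant serves as the test organism; compound-induced growth inhibition is calculated against vehicle-treated cells.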

[2] = NCI Yeast Anticancer Drug Screen. Data for the mec2-1 strain (AID 157); conditions: S. cerevisiae mec2-1 strain, at 50.0 µM, active compounds read high
Procedure, shortened: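 Using mec2-1 yeast: add compound, measure growth, express inhibition versus vehicle-treated cultures.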

[3] = NCI Yeast Anticancer Drug Screen. Data for the sgs1 mgt1 strain (AID 161);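 also: 0% = growth of cultures given vehicle only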; conditions: S. cerevisiae sgs1 mgt1 strain, at 50.0 µM, active compounds read high
Procedure, shortened: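 Growth of a repair-deficient yeast mutant was monitored after compound treatment and expressed as inhibition relative to vehicle-treated cultures.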

[4] = NCI Yeast Anticancer Drug Screen. Data for the cln2 rad14 strain (AID 165);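 also: 0% = growth equal to vehicle treated cultures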; conditions: S. cerevisiae cln2 rad14 strain, at 50.0 µM, active compounds read high
Procedure, shortened: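 Yeast strain cln2 rad14, bearing defects in cell cycle control and DNA repair, serves as the test system; values reflect growth inhibition compared with vehicle.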

[5] = NCI Yeast Anticancer Drug Screen. Data for the bub3 strain (AID 167); conditions: S. cerevisiae bub3 mutant strain, at 50.0 µM, active compounds read high
Procedure, shortened: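 Inhibition values come from growth of compound-treated mutant yeast normalised to vehicle-treated controls.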

[6] = NCI Yeast Anticancer Drug Screen. Data for the mlh1 rad18 strain (AID 175); conditions: S. cerevisiae mlh1 rad18 strain growth inhibition; at 50.0 µM; active compounds read high
Procedure, shortened: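 Steps: expose repair-defective yeast to compound; measure growth; express inhibition against vehicle-treated controls.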

Measured: growth inhibition

CCOC(=O)C(=CNc1cc(OC)cc2cccnc12)C(=O)OCC
inactive: [1] -12.8% | [2] 4.1% | [3] 0.15% | [4] 18.8% | [5] 16.1% | [6] -11.4%

CCOc1cc2c(cc1O)/C(=N\O)C[C@@H]1[C@@H]2CC[C@]2(C)[C@@H](O)CC[C@@H]12
inactive: [1] 31.6% | [2] 13% | [3] 57.2% | [4] 20.6% | [5] 24.2% | [6] -9.15%

CC(=O)C1CCN(Cc2ccccc2)C1 (stereo unspecified)
inactive: [1] 3.75% | [2] 6.9% | [3] 7.15% | [4] -1.05% | [5] -12.7% | [6] -21.6%

CC(=O)Nc1ccc[n+](CC(=O)c2ccc(F)cc2)c1
inactive: [1] -8.95% | [2] 0.85% | [3] 4.35% | [4] -42.6% | [5] -5.45% | [6] 8.65%

CC(C)(C)OC(=O)NCCCCC(NC(=O)OC(C)(C)C)C(=O)O (stereo unspecified)
inactive: [1] 3.65% | [2] 8.55% | [3] 9.7% | [4] 2.8% | [5] 5.95% | [6] -8.65%

CCC(CO)(C(=O)O)c1ccccc1 (stereo unspecified)
inactive: [1] 1.85% | [2] 22.2% | [3] 4.95% | [4] 46.9% | [5] 4.6% | [6] 2.3%

C=CCC1=C2CCCCC2CCC1=O (stereo unspecified)
inactive: [1] -5.7% | [2] -27.8% | [3] -15.9% | [4] 3.3% | [5] -11% | [6] 4.95%

Oc1cc(CN2CCOCC2)c(O)c(CN2CCOCC2)c1
inactive: [1] 14.7% | [2] 8.95% | [3] 21.1% | [4] 20% | [5] 7.7% | [6] 24.6%

N#C/C(=C\c1ccc(Cl)cc1)c1nc2ccccc2c(=O)[nH]1
inactive: [1] 12.2% | [2] 17.9% | [3] -14.5% | [4] 5.7% | [5] 1.8% | [6] -53.2%

CSc1ccc(NC(=O)NNP(=S)(Oc2ccc(C(C)(C)C)cc2)Oc2ccc(C(C)(C)C)cc2)cc1
inactive: [1] -10.7% | [2] -18.1% | [3] 0.5% | [4] 13.8% | [5] -5.75% | [6] -6.2%

C/C(=C/c1ccccc1)C(F)F
inactive: [1] 3.9% | [2] -5.7% | [3] -13% | [4] -7.45% | [5] -11.6% | [6] 8.75%

O=C(O)c1ccc2c(c1)CC1(C2)Cc2ccccc2C1=O (stereo unspecified)
inactive: [1] -16.4% | [2] -4.9% | [3] -8.2% | [4] -14.2% | [5] 6.15% | [6] -2.75%

Clc1ccc2c(c1)Cc1ccccc1-2
inactive: [1] 38.6% | [2] -6.95% | [3] 34.1% | [4] 7.5% | [5] 51.6% | [6] 22.2%

O=C(O)C(CCOc1ccccc1)(CCc1ccccc1)C(=O)O
inactive: [1] 4.1% | [2] -10.8% | [3] 5.7% | [4] -58.5% | [5] -8.1% | [6] -13.4%

Cc1nc(=S)c2cnn(-c3ccccc3)c2[nH]1
inactive: [1] -15.4% | [2] -21.2% | [3] -3.9% | [4] -57.2% | [5] -27.1% | [6] -0.6%

C(=C\c1ccc(-c2ccccc2)cn1)/c1ccccc1
inactive: [1] -8.5% | [2] -15.8% | [3] -3.45% | [4] -26.6% | [5] 24.8% | [6] -12%

Cc1ccc(C(c2ccccc2)C(CC(=O)O)CC(=O)O)cc1 (stereo unspecified)
inactive: [1] 1.2% | [2] 20% | [3] 15% | [4] 6.45% | [5] 5.2% | [6] 15.9%

O=C1C(=C(c2ccc([N+](=O)[O-])cc2)N2CCOCC2)C(=O)c2ccccc21
inactive: [1] 8.9% | [2] 0.4% | [3] 6.45% | [4] -30.9% | [5] 1.75% | [6] 10.3%

CCCCCCCCCCCCCCCCCCN(C)C
inactive: [1] 54% | [2] 23.1% | [3] 13.8% | [4] -64.9% | [5] 46.7% | [6] 25.9%

C/C(=C/c1ccccc1)OC(=O)c1ccccc1
inactive: [1] 25.7% | [2] 4.55% | [3] 10.8% | [4] -1.85% | [5] 26.4% | [6] 36.2%

CCOC(=O)c1cc(OC(C)=O)c2ccccc2c1
inactive: [1] 26.9% | [2] 9.2% | [3] 41.5% | [4] 15.8% | [5] 61.5% | [6] 41.5%
